# Screening data deposited in PubChem BioAssay by National Center for Advancing Translational Sciences (NCATS).
# RGS4 inh: Inhibitors of Regulator of G Protein Signaling (RGS) 4: qHTS; Regulator of G-protein signaling 4 (Homo sapiens), P49798; Transcreener GDP fluorescence polarization, RGS4-accelerated GTP hydrolysis; Potency, µM (highest dose often 114 µM), for the others: at the highest dose activity change, negative = inhibition, actives largely listed as inhibitors; 0.039% of 390,000 active; further: on the % scale 0 is the no-effect control and ±100 the full control effect; nearly all actives have a fitted effect of over 75% in size
# Target sequence (P49798 whole entry, looked up): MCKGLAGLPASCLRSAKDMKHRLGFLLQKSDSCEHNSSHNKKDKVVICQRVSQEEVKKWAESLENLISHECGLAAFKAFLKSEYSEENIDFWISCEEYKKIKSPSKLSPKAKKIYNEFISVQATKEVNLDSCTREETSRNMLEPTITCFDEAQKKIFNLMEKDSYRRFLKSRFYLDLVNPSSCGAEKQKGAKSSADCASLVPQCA
#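 MLSMR compounds (23 nl, pin-transferred) preincubated 10 min at room temperature with a 500nM (2x) first reagent, then RGS4 at 900nM (2x) plus Transcreener GDP mix added; fluorescence polarization (620/688 nm) read before and after 90 min at 30 °C.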
# KB-V1 cytotox: qHTS assay for MDR1-selective chemotherapeutics: Primary screen using the drug-selected MDR subline cells KB-V1. 3.4% of 400,000 active. KB-V1 MDR cells viability, CellTiter-Glo, 72 h. Potency, µM (doses to about 46.1 µM), actives largely listed as cytotoxic. AID 1347076, 2019; further: on the % scale 0 is the no-effect control and ±100 the full control effect; nearly all actives have a fitted effect of over 60% in size
#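 Following 72 h at 37 degrees C with compound, KB-V1 cell viability was read by CellTiter-Glo luminescence, medium being phenol-red-free DMEM plus 10% FBS; concentration-response parameters came from normalized, curve-fitted qHTS data.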
# KB-3-1 cytotox: qHTS assay for MDR1-selective chemotherapeutics: Primary screen using the parental adenocarcinoma cell KB-3-1; KB-3-1 viability, CellTiter-Glo ATP luminescence, 72 h; Potency, µM (titrated, usually from 46.1 µM), most hits filed as cytotoxic; 1.4% of 400,000 active; further: on the % scale 0 is the no-effect control and ±100 the full control effect; nearly all actives have a fitted effect of over 60% in size
#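 Parental KB-3-1 viability, qHTS format: 72 h compound exposure, 37 °C; CellTiter-Glo; media-only wells and DMSO plates as controls; concentration-effect fits on corrected data.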
# PTAP TSG101 blk: qHTS Assay for Iinhibitors of HIV-1 Budding by Blocking the Interaction of PTAP/TSG101; 340,000 tested, under 10 active; AID 493005, 2010; Fluorescence polarization, FITC-PTAP peptide / Tsg101 binding; Potency, µM (top dose mostly 115 µM), inactives show top-dose activity change, negative = inhibition, actives largely listed as inhibitors; Tumor susceptibility gene 101 protein (Homo sapiens), Q99816; active means well fitted inhibition curve with a large enough effect in the main read-out, with a control signal flat, not every such curve was filed as active; inconclusive means small, poorly fitted or top-dose-only effect, or effect the other way, or a change in a side signal; inactive means no such curve, though single readings can be large or run the other way; further: % of control where 0% means no effect
# Target sequence (Q99816 whole entry, looked up): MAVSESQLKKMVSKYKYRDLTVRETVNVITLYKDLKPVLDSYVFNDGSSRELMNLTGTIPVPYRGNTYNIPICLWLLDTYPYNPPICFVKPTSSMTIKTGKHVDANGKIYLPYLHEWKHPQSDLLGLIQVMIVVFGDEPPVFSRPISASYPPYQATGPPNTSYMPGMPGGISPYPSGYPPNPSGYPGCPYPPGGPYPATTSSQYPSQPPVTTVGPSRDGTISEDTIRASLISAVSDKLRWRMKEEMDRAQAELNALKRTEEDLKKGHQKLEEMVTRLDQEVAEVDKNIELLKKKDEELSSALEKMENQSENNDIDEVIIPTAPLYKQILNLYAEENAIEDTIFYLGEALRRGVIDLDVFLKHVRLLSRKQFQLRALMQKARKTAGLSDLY
#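 Steps: Tsg101 binding domain dispensed (10 uM final), compounds pinned in DMSO, FITC-labeled PTAP-motif peptide added (50 nM final); after 20 min binding at room temperature, polarization measured.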
# MCF10A rerep: A quantitative high throughput screen for small molecules that induce DNA re-replication in MCF 10a normal breast cells; MCF 10A DNA re-replication, Hoechst nuclear intensity, 48 h; Potency, µM (titrated, usually from 46.1 µM), without a hit: at the highest dose activity, positive = re-replication, most hits filed as activators; 2.9% of 350,000 active; AID 624296, 2012; further: % of control where 0% means no effect; nearly all actives have a fitted effect of over 50% in size
# SW480 rereplic: A quantitative high throughput screen for small molecules that induce DNA re-replication in SW480 colon adenocarcinoma cells; SW480 DNA re-replication, Hoechst DNA content imaging, 48 h; Potency, µM (titrated, usually from 46.1 µM), without a hit: at the highest dose re-replication activation, hits mostly activators; AID 624297, 2012; 1.8% of 340,000 active; further: % of control where 0% means no effect; nearly all actives have a fitted effect of over 55% in size
#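 250 cells/well; 23 nL cpd via pin tool; 48 hr, 37 C, 5% CO2; Hoechst 40 min; imager read of total nuclear intensity, ex 405/em 500-530 nm.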
# Starred values were filed as active, the others as inactive; i = inactive; ? = inconclusive; . = no result given; [ ] = another dose, or the depositor's remark. Only some compounds are listed: those with a hit (about 6.6% of all), similar ones and a draw of the others. Unless noted, the call rests on the fitted dose curve; in most records, active means well fitted curve in the direction sought with a large enough effect; inconclusive means small, poorly fitted or top-dose-only effect, or another doubt; inactive means no such curve, though single readings can be large; an effect the other way counts as inactive or inconclusive. Potency means the concentration at half of the fitted maximal effect.
SMILES,RGS4 inh,KB-V1 cytotox,KB-3-1 cytotox,PTAP TSG101 blk,MCF10A rerep,SW480 rereplic
CCOc1ccccc1NC(=O)C1CCN(S(=O)(=O)c2ccc3c(c2)CCCN3C(C)=O)CC1,16%,i,i,.,.,.
Cc1ccc(C2CC(=O)C=C(NCc3ccccc3)C2)cc1 (centres undefined),1%,21µM*,15µM*,2%,21µM*,23µM*
COc1ccccc1N1CCN(c2ccc(NC(=O)c3ccc(C)cc3)cc2C(=O)O)CC1,27%,i,i,.,.,.
O=C(Nc1cccc(OCc2cc(=O)n3ccccc3n2)c1)Nc1cccc(C(F)(F)F)c1,1%,.,.,.,.,.
CC(NC(=O)c1nn(C)c2c1CSc1ccccc1-2)c1ccccc1 (centres undefined),-14%,.,.,.,.,.
Oc1ccc(C[C@H]2CNC(=S)N2CC2CCCN2C[C@H](Cc2ccc(O)cc2)N2C[C@H](Cc3ccc(O)cc3)N(CC3CCCCCC3)C2=S)cc1 (some centres undefined),9%,?,21µM*,-4%,10µM*,?
Cc1cc(C(=O)Nc2nc3ccc(Cl)cc3s2)nn1C,-2%,?,i,-2%,0%,6.5µM*
Brc1ccc2c(c1)OCCOCCOCCOCCOCCOCCO2,13%,6.5µM*,i,-7%,1%,7%
COc1ccc2nccc(/C=C/c3ccnc4ccc(OC)cc34)c2c1,3%,i,i,-3%,15µM*,23µM*
COCCn1c(C)cc(O)c(C(c2ccccc2OC)N2CCN(c3ccccc3)CC2)c1=O (centres undefined),-3%,i,i,.,.,.
O=C1c2cnc3nc(SCc4ccccc4)nn3c2CC2c3ccccc3CCN12 (centres undefined),19%,i,i,3%,2.3µM*,4.1µM*
C=C(c1ccc2nc(NC(=O)OC)[nH]c2c1)c1cccs1,13%,0.65µM*,?,1%,0.58µM*,0.73µM*
Nc1c(C(=O)NCc2ccco2)c2nc3ccccc3nc2n1CCc1ccc(F)cc1,?,16µM*,i,-1%,?,5.8µM*
CCOC(=O)NNc1ccc2nonc2c1[N+](=O)[O-],?,i,?,-3%,12%,23µM*
COc1ccc(-n2c(C)cc(C(=O)CN3C(=O)c4ccccc4C3=O)c2C)cc1,-16%,i,i,1%,1%,2%
C[C@@H](NC(=O)c1[nH]cnc1C(=O)Nc1cccc(Cl)c1)c1ccccc1,3%,i,i,-4%,12µM*,-7%[9.22 µM]
CCCN(CCC)C(=O)Cn1c(=O)n(Cc2ccc(C(=O)NCCc3ccc(Cl)cc3)cc2)c(=O)c2ccccc21,-2%,i,i,.,.,.
CC(C)NS(=O)(=O)c1ccc2nc(NC(=O)c3cncc(Br)c3)sc2c1,20%,i,i,.,.,.
Cc1cc(-c2cccs2)c2c(N)c(C(=O)c3ccc4c(c3)OCO4)sc2n1,10%,6.5µM*,?,?,15µM*,1.3µM*
O=C(c1ccccc1)C(c1ccccc1)[n+]1csc2ccccc21 (centres undefined),.,i,i,.,.,.
CN(C(=O)c1cccc(NC(=O)Cc2ccc(NC(=O)C3CCCN(C(=O)C4CC4)C3)cc2)c1)C1CCCCC1 (centres undefined),-1%,i,i,-3%,10%,2.6µM*
O=C(Nc1ccc(Cl)cc1)c1cc2c(cc1O)[nH]c1ccccc12,-5%,?,?,-2%,4.6µM*,2%
O=C(NC1CCCCC1)c1ccccc1NC(=O)C1CC1,34%,16µM*,i,-1%,20%,0%
O=C(c1ccc2c(c1)N(Cc1cccc(Cl)c1)C(=O)c1ccccc1S2(=O)=O)N1CCC(Cc2ccccc2)CC1,7%,.,.,.,.,.
Cn1c(=O)oc2cc(S(=O)(=O)NC3CCCc4ccccc43)ccc21 (centres undefined),-8%,i,i,-3%,17%,-13%
SMILES,RGS4 inh,KB-V1 cytotox,KB-3-1 cytotox,PTAP TSG101 blk,MCF10A rerep,SW480 rereplic
COc1cc(OC)cc(C(=O)Nc2ccccc2C(=O)NC2CC2)c1,-25%,6.5µM*,?,-2%,?,?
COc1ccc2cc(C#N)c(SCC(=O)Nc3nonc3C)nc2c1,-38%,i,i,-5%,-16%,?
Cc1cccc(CCNC(=O)c2nn(C)c3c2CSc2ccccc2-3)c1,13%,.,.,.,.,.
COc1cc(/C(C)=N/N2CCN(c3ccccc3OC)CC2)ccc1O,-15%,i,i,-7%,3.7µM*,-33%
CCN1CCCC1CNCc1cccc(OC)c1OCc1ccccc1F (centres undefined),-15%,i,i,-8%,-5%,-4%
CSc1nc(C)cc(Nc2c(C)cc(C)cc2C)n1,1%,i,i,.,.,.
Cc1cc(C)c(NC(=O)c2c(C)oc3c2C2=NCCN2C=N3)c(C)c1,-7%,i,i,.,.,.
Cc1nc(Nc2ccc(Cl)cc2)c2nnn(Cc3ccccc3)c2n1,?,?,i,-2%,23µM*,11%
COc1cccc(NC(=O)c2oc3ccccc3c2NC(=O)c2cc3ccccc3o2)c1,10%,i,i,.,.,.
C=CCNC(=S)NNc1nc2c(c(=O)[nH]1)C1(CCCCC1)Cc1ccccc1-2,-25%,?,i,-1%,23µM*,?
COc1nc(C)ccc1-c1noc(-c2ccccn2)n1,13%,12µM*,i,-8%,-4%,-9%
Cc1ccc(-c2cc(-c3ccccc3Cl)c(C#N)c(N)n2)o1,?,i,i,-4%,?,?
COC(=O)CN1CC(=O)c2ccccc2S1(=O)=O,-49%,.,.,.,.,.
COCc1cc(/C=N\NC(=O)Cc2ccc(Cl)cc2)ccc1OC,-9%,i,i,0%,4%,0%
Cc1ccc(N=c2c([N+](=O)[O-])nn(-c3ccccc3)n2O)c(C)c1,4%,i,?,70%,10µM*,?
CNC(C)C#Cc1ccc2oc3cccc(OC)c3c(=O)c2c1 (centres undefined),9%,i,i,-10%,1%,3%
Cc1cc(/C([O-])=C(/C(=S)Nc2ccccc2)[n+]2ccccc2)c(C)n1-c1ccccc1,-15%,i,i,-4%,22%,15%
